The text below walks through data of PubChem BioAssay AID2216 (Broad Institute, 2009).

Among all 300,000 compounds or so, about 3,300 (1.1%) were called active. Another 6% or so got no clear call; they are omitted. The sample holds actives, similar compounds and a random draw of the others, so the mix is not that of the screen. Unmarked numbers belong to inactive results.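 How the source made its calls: active means more than half of the replicate wells show a fall in the fluorescence ratio signal beyond about 16% (limit read from the data, passing the limit was not always enough); inconclusive means exactly half of the replicate wells pass the set limit; inactive means fewer than half of replicates pass the limit.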

The experiment has as its system Ran GTPase (GTP-bound) - importin-beta complex. Nature of the experiment: inhibitors of RanGTP-importin-beta interaction, primary screen, biochemical, FRET, CFP-Ran, YFP-importin-beta, homogeneous (AID 2216).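 Further: 0% = DMSO wells and 100% = Ran loaded with GDP instead of GTP.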 The following applies: cell-free CFP-Ran/YFP-importin-beta FRET ratio; hits give high values; concentration not given here.
`COC(=O)C1=C(C)OC(N)=C(C#N)C1c1cc(OC)ccc1OC` (stereo unspecified): the inhibition was -2.56%.

As for `Cc1ccc(Nc2c3c(nc4ccccc24)CCC3)cc1`, the inhibition is 2.17%.

On to `O=C(O)c1ccccc1CSc1nc2ccccc2s1`, for which the inhibition is -3.5%.

With `O=C(Cc1ccc(-n2c(=O)[nH]c3ccccc3c2=O)cc1)N1CCN(c2cccc(Cl)c2)CC1`, the inhibition is 2.52%.

Turning to `O=S(=O)(NCCCc1ccccc1)c1ccc(Br)cc1`, the inhibition was -1.87%.

Consider `CCCCN1C(=O)/C(=C2/Sc3ccc(Cl)cc3N2CC)SC1=S`, for which the inhibition was 0.428%.

Take `COc1ccccc1CCNS(=O)(=O)c1cc2c3c(c1)C(C)C(=O)N3CCC2` (stereo unspecified): the inhibition is 4.16%.

`[O-][n+]1ccc(OCc2ccccc2)cc1`: the inhibition was -2.54%.

On to `CCN(CC(=O)Nc1cccc(S(=O)(=O)N2CCCCC2)c1)Cc1ccccc1`, for which the inhibition was 16.2% (active).

For `CCN(CC)CCN1C(=O)C(=O)/C(=C(/O)c2ccccc2)C1c1ccccc1F` (stereo unspecified), the inhibition was -0.379%.

Turning to `CCCCNC(=O)CCNC(=O)c1ccc(C(C)(C)C)cc1`, the inhibition was 3.77%.

Take `CCCOc1ccc(CN(CCO)CCO)cc1C(=O)OC`: the inhibition was -2.69%.

Turning to `COc1ccc(N2CCN(C(=O)COC(=O)c3cccc(S(=O)(=O)Nc4ccccc4OC)c3)CC2)cc1`, the inhibition was -1.93%.

`CC(=O)N1CCc2c(sc(NC(=O)CCS(=O)(=O)c3ccccc3)c2C#N)C1`: the inhibition is 2.62%.

With `COc1ccc(CCNC(=O)C(=O)NCC2CCNCC2)cc1OC`, the inhibition was 4.38%.

For `CC(C)(C)Oc1ccccc1Nc1nc(NCCO)nc(N2CCCC2)n1`, the inhibition is -2.11%.

On to `CC1CCN(c2ccc(-c3ccc(NC(=O)c4ccco4)cc3)nn2)CC1`, for which the inhibition is 0.987%.

In the case of `COc1cc(/C=N/O)ccc1OCc1ccc([N+](=O)[O-])cc1`, the inhibition is -0.23%.

On to `O=C(Nc1cc2ccccc2oc1=O)C1CCCCC1`, for which the inhibition was 4.19%.

As to `Cc1sc2ncnc(N3CCC(C(=O)NNC(=O)c4ccc(F)cc4)CC3)c2c1C`, the inhibition was 0.666%.

In the case of `CC(OC(=O)CNC(=O)c1ccco1)C(=O)Nc1ccc(Cl)cn1` (stereo unspecified), the inhibition is 0.318%.

On to `CCN(CC)c1ccc2cc(C(=O)O)c(=O)oc2c1`, for which the inhibition is 153% (active).

With `CN1CCN(c2cc(=O)n(-c3ccc(Cl)cc3)c(=O)[nH]2)CC1`, the inhibition was 31.4% (active).

As for `CCC(=O)Nc1c(S(=O)(=O)c2ccccc2)c2nc3ccccc3nc2n1Cc1ccccc1`, the inhibition is 22.2% (active).

With `CCOc1ccc(N2CC(C(=O)NCc3ccccn3)CC2=O)cc1` (stereo unspecified), the inhibition is -1.93%.

As for `O=C(NCc1ccc(Cl)cc1)C(=O)NCC1CCCN1S(=O)(=O)c1cccs1` (stereo unspecified), the inhibition is -0.323%.
